Compounds with a hit are over-represented: about 8.7% of the library has one in this group of screens.
Sfp PPTase inh = blocks B. subtilis Sfp PPTase activity. hit rate 3.5% among 310,000. Potency, µM, for inactives: largest response in the series, negative = inhibition, actives largely listed as inhibitors. Biochemical Sfp PPTase activity, qHTS. Q9F4F7;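 also: the enzyme is Sfp with the accession as filed and its product quenches rhodamine fluorescence; 0% = enzyme reaction without inhibitor and -100% = no enzyme wells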
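With Hepes-Na pH 7.6 buffer containing 10 mM MgCl2, Sfp (15 nM) modified BHQ-2-YbbR (12.5 uM) using rhodamine-CoA (5 uM). Two reads 30 minutes apart at 525/598 nm yielded each well's rate.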
G9a inh = inhibitors of human histone lysine methyltransferase G9a; AID 504332; hit rate 8.8% among 350,000; Potency, µM (top dose mostly 102 µM), for the others: at the highest dose activity, negative = inhibition, usual class: inhibitors; Q96KQ7; G9a H3K9 monomethylation, AlphaScreen, 2 h; also: % is scaled to controls: 0 for no effect and ±100 for the full control effect; nearly all actives have a fitted effect of over 75% in size
Target sequence (Q96KQ7 913-1193 limits assumed): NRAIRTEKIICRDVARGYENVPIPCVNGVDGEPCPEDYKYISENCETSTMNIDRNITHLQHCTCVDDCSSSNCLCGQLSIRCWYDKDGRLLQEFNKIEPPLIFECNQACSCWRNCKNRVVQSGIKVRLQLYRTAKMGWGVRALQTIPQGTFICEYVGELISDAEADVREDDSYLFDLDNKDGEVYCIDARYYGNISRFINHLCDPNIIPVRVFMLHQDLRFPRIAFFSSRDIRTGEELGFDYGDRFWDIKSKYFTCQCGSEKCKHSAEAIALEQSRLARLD
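Quantitative HTS format: methyltransferase activity on a biotin-tagged H3K9 peptide is measured by AlphaScreen, using a rabbit anti-monomethyl-H3K9 antibody with streptavidin donor and anti-IgG acceptor beads. Final levels are 20 nM enzyme, 500 nM peptide, 20 uM SAM; 2 h RT.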
BAZ2B block = inhibitors of human BAZ2B bromodomain; Q9UIF8; AlphaScreen BAZ2B-H3K14Ac peptide displacement; Potency, µM (highest dose often 114 µM), for inactives: at the top dose activity change, negative = inhibition, actives largely listed as inhibitors; hit rate 4.4% among 360,000; AID 504333; also: % is scaled to controls: 0 for no effect and ±100 for the full control effect; nearly all actives have a fitted effect of over 60% in size
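AlphaScreen displacement: compounds (up to 110uM) incubated 30 min at room temperature with a preformed 50 nM BAZ2B/50 nM biotinylated H3K14Ac peptide complex in PBS pH 7.4 with Tween-20. Donor and acceptor beads at 10 ug/mL final added, 20 min light-protected before reading.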
HP1b binding inh = blocks HP1-beta chromodomain binding to methylated histone tails | AlphaScreen HP1-beta / biotin-H3K9me3 peptide binding | hit rate 0.56% among 390,000 | P83916 | Potency, µM (top dose mostly 114 µM), inactives show at the top dose activity change, negative = inhibition, actives largely listed as inhibitors; also: nearly all actives have a fitted effect of over 70% in size
Target sequence (P83916 whole entry, looked up): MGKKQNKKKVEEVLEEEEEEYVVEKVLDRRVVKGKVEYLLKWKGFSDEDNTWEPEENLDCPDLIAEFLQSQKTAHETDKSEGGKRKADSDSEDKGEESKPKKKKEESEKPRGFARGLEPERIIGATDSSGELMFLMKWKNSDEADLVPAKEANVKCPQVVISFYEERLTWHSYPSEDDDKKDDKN
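HP1-beta protein (50 nM final) preincubated 30 min at room temperature with biotinylated H3(1-18)K9me3 peptide (50 nM) in PBS pH 7.4, 0.01% Tween-20, then compound added for 30 min. AlphaScreen streptavidin donor/nickel chelate acceptor beads (10 ug/mL final), 30 min dark, luminescence read.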
12-LOX inh = blocks human arachidonate 12S-lipoxygenase; purified 12hLO, xylenol orange hydroperoxide absorbance; Potency, µM (highest dose often 108 µM), for inactives: top-dose activity change, negative = inhibition, usual class: inhibitors; hit rate 1.1% among 580,000; AID 1671190; also: % is scaled to controls: 0 for no effect and ±100 for the full control effect
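Purified human 12hLO (150 nM final) in 25 mM Hepes, 0.01% Triton X-100, pH 7.0 was preincubated 15 min at room temperature with compound. Then 40 uM arachidonic acid was added, 30 min. Hydroperoxide was read by Fe-XO absorbance ratio 573/405 nm.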
JMJD2A Tudor = inhibitors of human JMJD2A Tudor domain. O75164. AlphaScreen JMJD2A-Tudor / H3K4me3 peptide binding. Potency, µM (titrated, usually from 114 µM), for inactives: at the highest dose activity change, negative = inhibition, actives largely listed as inhibitors. hit rate 4.4% among 390,000. AID 504339; also: % is scaled to controls: 0 for no effect and ±100 for the full control effect; nearly all actives have a fitted effect of over 50% in size
* hit, by the source's call; ? = inconclusive; / = not tested or not shown; [ ] = dose if it differs, or a comment. Calls follow the shape of the dose curve; as a rule, active = well fitted curve in the direction sought with a large enough effect; inconclusive = small, poorly fitted or top-dose-only effect, or another doubt; inactive = no such curve, though single readings can be large; an effect the other way counts as inactive or inconclusive. Potency is read from the fitted curve at half-maximal effect.

SMILES | Sfp PPTase inh | G9a inh | BAZ2B block | HP1b binding inh | 12-LOX inh | JMJD2A Tudor
O=S(=O)(NNc1cccc(Cl)n1)c1ccc(Cl)cc1 | 40µM* | / | -8% | -2% | -7% | -6%
Cc1noc(C)c1CCC(=O)NC1CCCc2c1[nH]c1ccc(F)cc21 (stereo unspecified) | / | / | / | / | -2% | /
CN(CC(=O)NC(=O)NCC(F)(F)F)Cc1cccc(F)c1 | / | / | / | / | -14% | /
COc1cccc(C2=CC(c3ccccc3)n3ncnc3N2)c1 (stereo unspecified) | 0% | ? | 56µM* | / | / | /
O=C(Nc1nnc(-c2ccccc2)s1)c1cccc(S(=O)(=O)N2CCOCC2)c1 | 3% | ? | -4% | 13% | 0% | 79µM*
COc1ccc(C2CC(=O)N3CN(Cc4ccccc4)CSC3=C2C#N)c(OC)c1 (stereo unspecified) | / | / | / | / | 5.6µM* | /
Cc1c(C(=O)N2CCCC2)oc2c1-c1[nH]ncc1CC2 | ? | 50µM* | -5% | 24% | ? | -15%
CC1CCN(S(=O)(=O)c2ccc(NC(=O)CN3CCOCC3)cc2)CC1 | 19% | ? | -4% | 23% | 12% | -7%
COc1ccc(NCc2ccc([N+](=O)[O-])s2)cc1 | -25% | 7.9µM* | 50µM* | ? | ? | 56µM*
COc1ccc(C(CCN2CCCC2)c2c(O)cc(OC)cc2OC)cc1 (stereo unspecified) | -12% | 11%[59 µM] | ? | -3% | 2% | -24%
CCN(CC)S(=O)(=O)c1ccc(Cl)c(C(=O)Nc2ccc(Cl)cc2[N+](=O)[O-])c1 | 13% | 8.9µM* | ? | ? | -23% | ?
COc1ccccc1COCC(O)CN(CC(O)COCc1ccccc1OC)C12CC3CC(CC(C3)C1)C2 (stereo unspecified) | / | / | / | / | -8% | /
O=c1cc2oc3cc(O)c(O)cc3c(-c3ccccc3O)c-2cc1O | 79µM* | 16µM* | 7.9µM* | 14µM* | / | 4µM*
O=[N+]([O-])c1cccc(-c2ccc(/C=N/NC(=S)Nc3ccccc3)o2)c1 | -22% | 1% | 3%[57.1 µM] | -8% | -2% | -27%
Cc1ccc(CN2CCN(/N=C/C=C/c3ccccc3[N+](=O)[O-])CC2)cc1 | ? | 20µM* | 20µM* | 18µM* | ? | 14µM*
COc1ccc(-c2cc(=O)c3cc(OC(C)=O)ccc3o2)cc1 | / | / | / | / | 36% | /
O=C(/C=C/c1cccc(Oc2ccccc2)c1)N1CCOCC1 | 4% | -19% | -4% | 22% | -4% | -14%
CCN(CC)C1CC(=O)N(c2cccc(Cl)c2)C1=O (stereo unspecified) | -2% | 8.9µM* | -5% | 31% | ? | -7%
Cc1cccc(NC(=O)N2CCC(CCNC(=O)c3cnccn3)CC2)c1 | / | / | / | / | 33% | /
Cc1ccc(/C=C/C(=O)OCC(=O)Nc2cccc(S(=O)(=O)N(C)C)c2)o1 | -16% | ? | 79µM* | -25% | 0% | -29%
COc1ccc(-c2cccc(C(=O)O)c2)cc1 | / | / | / | / | -11% | /
O=S(=O)(O)c1ccc2c(N=Nc3ccc(S(=O)(=O)O)c4ccccc34)c(O)c(S(=O)(=O)O)cc2c1 | -23% | 28µM* | / | / | / | /
Cc1ccc2c(c1)c1c(n2CC(O)Cn2c(C)nc3ccccc32)C(=O)CCC1 (stereo unspecified) | -13% | -19%[59 µM] | -6% | 54% | -1% | -20%
O=C(O)CCN1C(=O)/C(=C\c2ccc(OCc3ccccc3)c(OCc3ccccc3)c2)SC1=S | 5% | 25µM* | 45µM* | ? | -6% | 45µM*
COc1ccc(NS(=O)(=O)c2cc(OC)ccc2NC(=O)c2cc(C)oc2C)cc1 | -30% | 79µM* | -6% | -16% | 35µM* | ?
SMILES | Sfp PPTase inh | G9a inh | BAZ2B block | HP1b binding inh | 12-LOX inh | JMJD2A Tudor
O=C(Nc1cccc2ncccc12)c1ccc2c(c1)OCCO2 | 10% | -34%[12.7 µM] | -3% | 34% | -4% | -8%
C=C1CCC[C@]2(C)C[C@H]3OC(=O)C(CNC(C)CCCC(C)C)[C@H]3CC12 (stereo partly specified) | 3% | -4% | -14% | 0% | ? | -9%
C[C@@H]1NC(=O)[C@H](CCC(N)=O)NC(=O)c2cc([N+](=O)[O-])cc(I)c2NCCC[C@@H](C(N)=O)NC1=O | -6% | 50µM* | -25% | 18% | ? | -15%
COc1ccc(NC(=O)Cc2ccccc2F)cc1S(=O)(=O)N1CCCCC1 | / | 0.32µM* | 0% | 43% | -13% | 1%
CNC(=O)c1cccc(-c2cnc(Nc3cccc(F)c3)c3c2CCO3)c1 | / | / | / | / | -15%[176 µM] | /
CC(C)CCN1C(=O)c2ccc(C(=O)Nc3cc(C(=O)O)cc(C(=O)O)c3)cc2C1=O | 11% | -1% | -20% | 27% | 0% | -5%
CCC1(C(=O)OC)NC(c2ccco2)C2C(=O)N(c3ccccc3)C(=O)C21 (stereo unspecified) | -12% | 9%[59 µM] | 5% | 54% | 0% | -5%
O=C(CC1CC2CCC1C2)NCc1ccccn1 (stereo unspecified) | / | / | / | / | 7% | /
COc1cccc(OCCOc2ccc(/C=C3\C(=N)N4N=C(S(C)(=O)=O)SC4=NC3=O)cc2OC)c1 | -7% | 40µM* | 79µM* | -3% | ? | 56µM*
Cn1c(N)c(C(=O)Nc2ccccc2F)sc1=S | -20% | 50µM* | -33% | ? | 20% | -33%
Cc1ccccc1NC(=O)c1ccc(CNS(=O)(=O)c2ccc3c(c2)C(C)(C)C(=O)N3C)cc1 | / | 7%[59 µM] | -17% | 15% | -25% | -11%
COC(=O)c1ccc(/C=C2\CCc3cc(OC)ccc3C2=O)cc1 | / | / | / | / | -2% | /
CC(C)C(=O)O/N=C(\N)c1ccccn1 | 21% | -26%[59 µM] | 4% | 17% | -3% | -3%
O=C(O)C1CCCCC1C(=O)Nc1ccc(S(=O)(=O)N2CCCCCC2)cc1 (stereo unspecified) | 21% | -12% | -11% | ? | -7% | -10%
CN(CC1CCOCC1)C(=O)CC1C(=O)NCCN1Cc1cccc(Oc2ccccc2)c1 (stereo unspecified) | 2% | 35µM* | -21% | 38% | 3% | -19%
COC(=O)c1ccc(C2c3c(oc4ccccc4c3=O)C(=O)N2CCCN2CCOCC2)cc1 (stereo unspecified) | 25µM* | 35µM* | -3% | 46% | ? | -12%
CCc1ccc(N=C2NC(=O)/C(=C/c3cc(Br)c(OCC(=O)O)c(OC)c3)S2)cc1 | 2% | 50µM* | 50µM* | ? | 19% | 50µM*

Assay outcomes (PubChem)
